Source: PubChem BioAssay (Tox21)
Values without a mark were called inactive. Results filed as inconclusive are left out. A call without a number means that no potency is given here. The source made the active and inactive calls. Unless noted, calls come from the whole dose curve; as a rule, active = well fitted curve in the direction sought with a large enough effect in the repeat runs; inconclusive = weak or mixed curves; inactive = no such curve, though single readings can be large; an effect the other way counts as inactive or inconclusive.

Legend:
[1] = qHTS assay to identify small molecule agonists of the hypoxia (HIF-1) signaling pathway - cell viability counter screen (AID 1224844; calls by dose curve; note: nearly all actives have a fitted effect of over 50% in size; note: potency is the fitted concentration of half-maximal effect)
Summary of the method: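 Cells (HRE-bla ME-180, 2,000 per well) sat 5 hrs at 37C, got compound for 17 hrs, were read for CCF4-AM FRET, and were finally lysed with CellTiter-Glo for a 30 min room-temperature luminescence read.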

[2] = qHTS assay to identify small molecule agonists of H2AX (AID 1224845; active = well fitted activation curve with a large enough effect in the signal ratio in the repeat runs, not every such curve was filed as active; the % refers to the signal ratio)
Summary of the method: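 Wild-type CHO-K1 cells plated overnight, then exposed 3 hr at 37C to compounds at 15 concentrations (0.76% DMSO). Lysed, then HTRF anti-pH2AX(S139)-cryptate/anti-H2AX-d2 detection after 24 hr at room temperature; emissions 665 and 620 nm.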

[3] = qHTS assay to identify small molecule agonists of H2AX - cell viability counter screen (AID 1224847; calls by dose curve; note: top concentration of the series differs between compounds; nearly all actives have a fitted effect of over 30% in size)
Summary of the method: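 Wild-type CHO-K1 cells (10% FBS medium) were plated overnight at 37C, exposed to compounds at 15 concentrations for 3 hr at 37C (0.76% DMSO final), and viability was read as CellTiter-Glo luminescence after 30 min at room temperature.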

[4] = qHTS RealTime-Glo MT Cell Viability Assay in HepG2 cells - 24 hour (AID 1224867); note: nearly all actives have a fitted effect of over 50% in size; note: potency is the fitted concentration of half-maximal effect
Summary of the method: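 Real-time, nonlytic viability: 600 HepG2 cells/well mixed with NanoLuc enzyme plus prosubstrate; 5 h settle, compound (DMSO) added by pintool; luminescence monitored over 40 h at 37 C.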

[5] = qHTS RealTime-Glo MT Cell Viability Assay in HEK293 cells - 32 hour (AID 1224868); note: nearly all actives have a fitted effect of over 50% in size; note: potency is the fitted concentration of half-maximal effect
Summary of the method: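 Cells + reagent dispensed (600 cells/well, HEK293) → 5 h at 37 C/5% CO2 → 23 nL compound in DMSO pinned → 40 h at 37 C → luminescence read at 0, 8, 16, 24, 32, 40 h.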

[6] = A CellTox Green Cytotoxicity Assay to monitor cytotoxicity in HEK293 cells - 0 hour (AID 1224869); note: nearly all actives have a fitted effect of over 50% in size
Summary of the method: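 Fluorescence intensity, read at 0, 8, 16, 24, 32 and 40 h of compound treatment, reflected dye binding to DNA of dead HEK293 cells; compounds (23 nL, DMSO) were added 5 h after plating cells with reagent.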

[7] = qHTS RealTime-Glo MT Cell Viability Assay in HepG2 cells - 40 hour (AID 1224870); note: nearly all actives have a fitted effect of over 50% in size; note: potency is the fitted concentration of half-maximal effect
Summary of the method: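 HepG2 cells mixed with RealTime-Glo MT reagents (NanoLuc plus cell-permeant prosubstrate) were seeded at 600 cells/well, incubated 5 h at 37 C/5% CO2, then pinned with compounds in DMSO; nonlytic luminescence tracked viability during 40 h treatment.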

[8] = qHTS assay to identify small molecule antagonists of the estrogen related receptor (ERR) signaling pathway from Tox21 library (AID 1224848); note: nearly all actives have a fitted effect of over 50% in size; note: potency is the fitted concentration of half-maximal effect
Summary of the method: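 Screening used an ERR reporter line supplied by NTP, exposed for 18 h at 37 C to library compounds delivered in DMSO. Signal was luciferase luminescence developed with ONE-Glo at room temperature for 30 min.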

[9] = qHTS assay to identify small molecule agonists of the estrogen related receptor (ERR) signaling pathway from Tox21 library (AID 1224849; calls by dose curve; note: nearly all actives have a fitted effect of over 15% in size); settings: ERR reporter cell line, ONE-Glo luciferase, 18 h; at 92.4 µM (top of the series) unless noted
Summary of the method: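 Screening used an NTP-provided ERR luciferase cell line. Compounds in DMSO were added 6 h after seeding and left 18 h at 37 C before a 30 min ONE-Glo step and luminescence reading.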

| Structure (SMILES) | Potency [1] | Potency [2] | Potency [3] | Potency [4] | Potency [5] | Potency [6] | Potency [7] | Potency [8] | activity change, positive = activation [9] |
| --- | --- | --- | --- | --- | --- | --- | --- | --- | --- |
| O=C(OC(=O)c1ccccc1)c1ccccc1 | inactive | inactive | inactive | inactive | inactive | inactive | inactive |  |  |
| CCCCCC#CC(=O)OC | inactive | inactive | inactive | inactive |  | inactive | inactive | inactive |  |
| Cc1cc2c(OCC(CNC(C)(C)C)OC(=O)c3ccccc3)cccc2[nH]1 (configuration not stated) | inactive | inactive | inactive | inactive |  | inactive | inactive |  |  |
| Cc1ccc(CO)cc1 | inactive | inactive | inactive | inactive | inactive | inactive | inactive |  |  |
| COC(=O)CCS | inactive | inactive | inactive | inactive | inactive |  | inactive |  |  |
| O=C(Cn1ccnc1[N+](=O)[O-])NCCO | inactive | inactive | inactive | inactive |  |  | inactive |  |  |
| Brc1cc(Br)c(Oc2cc(Br)c(Br)cc2Br)cc1Br | 21.3 µM (active) | inactive | inactive | inactive | inactive | inactive | inactive |  |  |
| CCCCOc1ccc(OCCCN2CCOCC2)cc1 | inactive | inactive | inactive | inactive |  | inactive | inactive |  |  |
| OCCN1CCN(CCCN2c3ccccc3Sc3ccc(Cl)cc32)CC1 | 15.1 µM (active) | inactive |  | 23.9 µM (active) | 23.9 µM (active) | inactive | 23.9 µM (active) | 29.8 µM (active) | -48% [at 42.5 µM] |
| CCOC(C)=O | inactive | inactive | inactive | inactive | inactive | inactive | inactive |  |  |
| CC(C)Nc1cccnc1N1CCN(C(=O)c2cc3cc(NS(C)(=O)=O)ccc3[nH]2)CC1 | inactive | inactive | inactive | inactive | inactive | inactive | inactive |  | -20.7% [at 42.5 µM] |
| CCOC(=O)OC(C)OC(=O)[C@@H]1N2C(=O)[C@@H](NC(=O)[C@H](N)c3ccccc3)[C@H]2SC1(C)C (some centres not stated) | inactive | inactive | inactive | inactive |  | inactive | inactive |  |  |
| Cc1ccc(Cl)c(Nc2ccccc2C(=O)O)c1Cl | inactive | inactive | inactive | inactive | inactive | inactive | inactive |  |  |
| O=C(O)CCC(=O)C(=O)O | inactive | inactive | inactive | inactive |  | inactive | inactive |  |  |
| CCC(OCCCOC)OC(C)=O (configuration not stated) | inactive | inactive | inactive | inactive | inactive | inactive | inactive |  |  |
| CN1C(C(=O)Nc2ccccn2)=C(O)c2sccc2S1(=O)=O | inactive | inactive | inactive | inactive | inactive | inactive | inactive |  |  |
